TLR9-MyD88 inh = TLR9-MyD88 interaction inhibition; Q9NR96+Q99836; CHO BLA complementation TLR9-MyD88, CCF4 FRET ratio; inhibition, % at 4.98 µM; hit rate 0.21% among 340,000;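 active = inhibition above the mean over all tested compounds plus 3 SD, cut at about 21% in these data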
ABHD5-PLIN5 inh = blocks binding of human ABHD5 to perilipin-5 | hit rate 0.78% among 360,000 | Q00G26+Q8WTS1 | Split G. princeps luciferase complementation, luminescence, 4 h | inhibition, % at 4 µM;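 active = inhibition above the mean inhibition across every tested compound plus 3 SD, cut at about 22% in these data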
CRFR2-BP antag = antagonists of CRF-binding protein/CRF-R2 receptor complex; HEK293 CRF-R2/CRF-BP, CRF-induced calcium fluorescence; hit rate 0.59% among 350,000; inhibition, % at 11.8 µM;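 active = inhibition of the ligand-induced calcium signal above about 50% at the single tested concentration, limit read from the data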
TLR4 MyD88 comp = blocks binding of human TLR4 to MyD88 | O00206+Q99836 | HeLa CL3-4 TLR4/MyD88 BLA complementation, FRET ratio | inhibition, % at 8.4 µM | hit rate 0.18% among 200,000 | AID 861; in the data active = inhibition above about 25%
m5-HT2A agonist = mouse HTR2A agonism via beta-arrestin recruitment; activation, % at 7.6 µM; AID 624169; CHO-K1 mHTR2A beta-arrestin complementation, luminescence; percent of 30 µM serotonin response; hit rate 0.66% among 360,000; P35363;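 active = activation above a run cutoff, the mean activation of all tested compounds plus 3 SD, cut at about 14% in these data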
Target sequence (P35363 whole entry, looked up): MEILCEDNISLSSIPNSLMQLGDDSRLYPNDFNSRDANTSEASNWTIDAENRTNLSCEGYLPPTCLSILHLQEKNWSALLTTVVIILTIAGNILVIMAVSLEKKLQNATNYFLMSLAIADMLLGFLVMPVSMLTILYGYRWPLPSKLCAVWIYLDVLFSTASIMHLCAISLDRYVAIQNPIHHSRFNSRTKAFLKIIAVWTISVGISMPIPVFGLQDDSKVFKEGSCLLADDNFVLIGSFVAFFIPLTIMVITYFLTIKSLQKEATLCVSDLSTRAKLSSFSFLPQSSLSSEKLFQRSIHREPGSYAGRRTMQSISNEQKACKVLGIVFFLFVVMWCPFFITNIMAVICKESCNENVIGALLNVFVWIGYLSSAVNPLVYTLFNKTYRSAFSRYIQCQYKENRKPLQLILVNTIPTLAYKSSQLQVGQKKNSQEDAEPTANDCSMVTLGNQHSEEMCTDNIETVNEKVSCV
NOD2 RIPK2 PPI = blocks binding of human NOD2 to RIPK2; O43353; CHO BLA complementation NOD2-RIPK2, CCF4 ratio; inhibition, % at 4.98 µM; hit rate 0.38% among 360,000; in the data active = inhibition above about 21%
TLR9-MyD88 cf = confirmation of human TLR9-MyD88 binding inhibitors; hit rate 51% among 680; inhibition, % at 4.98 µM; shares compounds with TLR9-MyD88 inh; AID 540250; CHO TLR9/MyD88 BLA complementation, CCF4 FRET ratio;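 active = mean inhibition across three repeats above about 21% taken from the earlier screen, limit read from the data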;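 also: blue over green emission ratio reports constitutive TLR9 MyD88 association via BLA complementation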
BLA counter-1 = counter-screen for TLR9-MyD88 inhibitors: non-selective beta-lactamase inhibitors; shares compounds with TLR9-MyD88 inh; CHO-BLA cells, CCF4 FRET ratio, BLA reporter; inhibition, % at 4.98 µM; hit rate 7% among 680; AID 540251;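 active = mean inhibition above a 50% cutoff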;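 also: counterscreen of TLR9-MyD88 hits on CMV-driven BLA in CHO-K1 cells; higher means less blue over green ratio so more BLA blockade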
TLR9 CHO cytotox = counter-screen for TLR9-MyD88 inhibitors: cytotoxicity in CHO cells | shares compounds with TLR9-MyD88 inh | luminescence | inhibition, % at 4.98 µM | hit rate 39% among 680 | AID 588336; in the data active = inhibition above about 11%
NOD2 RIPK2 conf = NOD2-RIPK2 interaction inhibition confirmed; shares compounds with NOD2 RIPK2 PPI; CHO cells, NOD2-RIPK2 BLA complementation, CCF4 FRET; inhibition, % at 4.98 µM; hit rate 70% among 1,200;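 active = mean inhibition across replicates above a set limit taken from the earlier primary screen, cut at about 21% in these data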
BLA counter-2 = counter-screen for NOD2-RIPK2 interaction inhibitors: BLA reporter | shares compounds with NOD2 RIPK2 PPI | CHO BLA reporter, CCF4 FRET ratio, counterscreen | inhibition, % at 4.98 µM | hit rate 57% among 1,200;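 active = mean inhibition above the low-control mean inhibition plus three low-control SD, cut at about 11% in these data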
Each line names hits and unclear results; the compound was inactive in the other large screens (follow-up assays come after a bar, where shown). A selection: hits, their analogues and other compounds. The true share with any hit is near 2.4%.

CC1(C(=O)Nc2ccccc2)CCN1C(=O)CCc1ccc(Cl)cc1Cl (stereo not drawn)	none (no result: TLR9-MyD88 inh, CRFR2-BP antag, TLR4 MyD88 comp)
Cc1ccc(/C=C2\Oc3c(ccc(O)c3CN3CCN(CCO)CC3)C2=O)cc1	TLR9-MyD88 inh 22, ABHD5-PLIN5 inh 23, NOD2 RIPK2 PPI 28 | TLR9-MyD88 cf inactive | BLA counter-1 inactive | TLR9 CHO cytotox inactive | NOD2 RIPK2 conf 24 | BLA counter-2 28
CCC(C)N1CCN(C(=O)C2CCN(S(=O)(=O)c3c(C)noc3/C=C/c3ccco3)CC2)CC1 (stereo not drawn)	none (no result: TLR4 MyD88 comp)
CC1=C(C(=O)N(C)C)CC(CC(=O)NCc2cccc3ccccc23)C(=O)N1Cc1ccc(F)cc1 (stereo not drawn)	none (no result: TLR9-MyD88 inh, CRFR2-BP antag, TLR4 MyD88 comp)
CC(C)(C)OC(=O)N1CCC[C@@H]1C(=O)N1CCC[C@@H]1C(=O)NCc1ccccc1Cl	none (no result: TLR9-MyD88 inh, CRFR2-BP antag, TLR4 MyD88 comp)
CCCN1CCN(C2CCCCC2NS(=O)(=O)c2ccccc2)CC1 (stereo not drawn)	none (no result: TLR4 MyD88 comp)
COc1cccc(-c2ccc3c(c2)O[C@H](CN(C)C(=O)c2ccccc2F)[C@H](C)CN([C@H](C)CO)S3(=O)=O)c1	none (no result: TLR4 MyD88 comp)
CC(NC(=O)/C(C#N)=C/c1ccc([N+](=O)[O-])o1)c1ccccc1 (stereo not drawn)	TLR9-MyD88 inh 21, ABHD5-PLIN5 inh 29, NOD2 RIPK2 PPI 52 (no result: TLR4 MyD88 comp) | TLR9-MyD88 cf 36 | BLA counter-1 inactive | TLR9 CHO cytotox 99 | NOD2 RIPK2 conf 51 | BLA counter-2 34
CN(C(=O)CN1C(=O)c2cccc(N)c2C1=O)C1CCCCC1	TLR9-MyD88 inh 29.1, NOD2 RIPK2 PPI 60.8 (no result: TLR4 MyD88 comp) | TLR9-MyD88 cf inactive | BLA counter-1 inactive | TLR9 CHO cytotox inactive | NOD2 RIPK2 conf 50.9 | BLA counter-2 48.8
Cn1nc([N+](=O)[O-])c(C(C#N)c2ccccn2)c(Cl)c1=O (stereo not drawn)	none
CC1(C(=O)Nc2cnc3ccccc3c2)CCN1C(=O)c1ccccc1CCc1ccccc1 (stereo not drawn)	none (no result: TLR9-MyD88 inh, CRFR2-BP antag, TLR4 MyD88 comp)
NC(=S)NN=C1CCCCCCCCC1	none (no result: TLR4 MyD88 comp)
COc1cc(OC)nc(-n2ncc(Br)c(Br)c2=O)n1	TLR9-MyD88 inh 22.7, NOD2 RIPK2 PPI 50.3 | TLR9-MyD88 cf 27.3 | BLA counter-1 inactive | TLR9 CHO cytotox 99.5 | NOD2 RIPK2 conf 59.8 | BLA counter-2 inactive
Clc1ccc2nc(N3CCNCC3)nc(-c3ccccc3)c2c1	TLR9-MyD88 inh 23.8, NOD2 RIPK2 PPI 36.9 | TLR9-MyD88 cf inactive | BLA counter-1 inactive | TLR9 CHO cytotox inactive | NOD2 RIPK2 conf 38.0 | BLA counter-2 52.2
CCCOc1cc(N(CC)CC)ccc1/C=C(/C#N)c1nc2ccc(C)cc2[nH]1	TLR9-MyD88 inh 21.0, NOD2 RIPK2 PPI 34.0 | TLR9-MyD88 cf inactive | BLA counter-1 inactive | TLR9 CHO cytotox inactive | NOD2 RIPK2 conf 35.0 | BLA counter-2 36.5
CC(=O)Nc1cc2c3c(cccc3c1)-c1ccccc1-2	TLR9-MyD88 inh 24, NOD2 RIPK2 PPI 22 (no result: TLR4 MyD88 comp) | TLR9-MyD88 cf inactive | BLA counter-1 inactive | TLR9 CHO cytotox inactive | NOD2 RIPK2 conf inactive | BLA counter-2 36
Nc1cc2sc(-c3ccc(C(=O)O)cc3)nc2cc1Cl	TLR9-MyD88 inh 24.2, NOD2 RIPK2 PPI 35.1 | TLR9-MyD88 cf inactive | BLA counter-1 inactive | TLR9 CHO cytotox 14.1 | NOD2 RIPK2 conf 32.0 | BLA counter-2 39.7
Cc1nnc(N2C(=O)c3cccc4c([N+](=O)[O-])ccc(c34)C2=O)s1	TLR9-MyD88 inh 79.9, NOD2 RIPK2 PPI 91.1 (no result: TLR4 MyD88 comp) | TLR9-MyD88 cf 66.9 | BLA counter-1 84.3 | TLR9 CHO cytotox 58.5 | NOD2 RIPK2 conf 92.5 | BLA counter-2 87.2
